NS1 inh = qHTS Assay for Inhibitors of Influenza NS1 Protein Function. AID 2326, 2010. Potency, µM (titrated, usually from 46.1 µM), inactives show at the highest dose activity, positive = more growth. 0.4% of 270,000 active; calls by dose curve; also: potency is read from the fitted curve at half-maximal effect; actives are rising curves; nearly all actives have a fitted effect of over 50% in size
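A cell-based growth assay was used: compounds that relieve NS1-induced slow growth of budding yeast raise OD600. Assay medium was yeast nitrogen base with ammonium sulphate and -URA supplement, pH 6.0, with 2% galactose.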
Sm TGR block = qHTS Assay for the Inhibitors of Schistosoma Mansoni Peroxiredoxins; Schistosoma mansoni thioredoxin glutathione reductase (TGR), Q962Y6; purified TGR, DTNB reduction, TNB absorbance 405 nm; Potency, µM (titrated, usually from 114 µM), without a hit: top-dose activity change, negative = inhibition, actives largely listed as inhibitors; 3% of 360,000 active; also: potency is read from the fitted curve at half-maximal effect; % is scaled to controls: 0 for no effect and ±100 for the full control effect; nearly all actives have a fitted effect of over 60% in size
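First, TGR (20 nM dispensed) and NADPH were mixed with compound. Second, a 15 min room-temperature incubation followed. Third, further NADPH and then DTNB were added to start the reaction. Finally, TNB absorbance was monitored kinetically.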
CHX counter = Cycloheximide Counterscreen for Small Molecule Inhibitors of Shiga Toxin; cell reporter, cycloheximide protein synthesis inhibition counterscreen; AID 2314, 2010; max response, %; 12% of 300,000 active; in the data active = max response mostly above about 13%, no sharp cut-off; inactive = mostly below about 14%; also: read at 38.3 µM for the half of the compounds with a filed dose; 0% is about no effect
Pf growth 48h = Primary qHTS for delayed death inhibitors of the malarial parasite plastid, 48 hour incubation | Potency, µM (titrated, usually from 28.7 µM), for the others: at the highest dose activity change, negative = inhibition, most hits filed as inhibitors | 5.9% of 310,000 active | P. falciparum luciferase growth in erythrocytes, 48 h; also: potency is read from the fitted curve at half-maximal effect; % is scaled to controls: 0 for no effect and ±100 for the full control effect
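Luciferase-expressing parasites in RBCs, 2% Hct / 0.1% parasitemia final; RPMI 1640 + 0.5% Albumax; 37 C, 5% CO2, one generation; luminescence read-out, lower signal = inhibition.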
Pf growth 96h = Primary qHTS for delayed death inhibitors of the malarial parasite plastid, 96 hour incubation. 6.9% of 320,000 active. AID 504834, 2011. Potency, µM (top dose mostly 28.7 µM), inactives show at the top dose activity change, negative = inhibition, actives largely listed as inhibitors. P. falciparum luciferase reporter growth, 96 h; also: potency is read from the fitted curve at half-maximal effect; % is scaled to controls: 0 for no effect and ±100 for the full control effect
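Delayed-death screen, second-generation endpoint: infected erythrocytes, 2% hematocrit, 0.05% parasitemia final; 96 hours at 37 C, 5% CO2; luciferase detection reagent; luminescence decrease equals reduced growth.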
Shiga toxin inh = A qHTS for Small Molecule Inhibitors of Shiga Toxin. Vero cells, Shiga toxin protein synthesis inhibition reporter. inhibition, % at 38.7 µM. 9.2% of 290,000 active; in the data active = inhibition mostly above about 28%, no sharp cut-off; inactive = mostly below about 43%; also: 0% is about no effect
* marks the source's active call; other numbers are inactive results; i = inactive; u = inconclusive; x = not tested or not shown; + = active, no number; [ ] = another dose, or the depositor's remark. Hits are enriched below; roughly 21% of the tested compounds scored in any of these assays. Unless noted, calls follow the shape of the dose curve; as a rule, active = well fitted curve in the direction sought with a large enough effect; inconclusive = small, poorly fitted or top-dose-only effect, or another doubt; inactive = no such curve, though single readings can be large; an effect the other way counts as inactive or inconclusive.

SMILES	NS1 inh	Sm TGR block	CHX counter	Pf growth 48h	Pf growth 96h	Shiga toxin inh
Nc1nonc1-c1nc2ccccc2n1CC(=O)N/N=C/c1ccc(-c2ccccc2C(=O)O)o1	x	39.8µM*	7.2	37.9%	54.6%	7.1
C=C(C)Cc1c(C)c(C#N)c2nc3ccccc3n2c1NCCCN(C)C	-4.5%	1.9%	-1.6	u	9.28µM*	11.0
CCc1cc2c(=O)n(Cc3ccco3)c(SCC(=O)NCC3CCCO3)nc2s1 (configuration not stated)	8.8%	-31.7%	-2.7	u	1.6%	-2.3
Fc1ccc(-c2cc3nc(-c4ccccc4)cc(N4CCOCC4)n3n2)cc1	1.4%	-8.4%	-7.6	x	65.1%	-14.1
O=C(Nc1ccc(Nc2ccccc2)cc1)C1CC1	12.6%	-4.0%	21.2*	u	32.4%	49.7
C=C(C)COc1cc2oc(=O)c(CC(=O)N3C[C@H]4C[C@@H](C3)c3cccc(=O)n3C4)c(C)c2cc1Cl	11.1%	u	-2.1	-17.1%	10.4µM*	-9.2
COc1ccc(C2C(=O)c3ccccc3C2=O)cc1	0.1%	-3.1%	8.6	u	u	22.6
Nc1c(Cl)cc(-c2cn(CCC(=O)O)c(-c3ccncc3)n2)cc1Cl	x	-24.1%	x	u	79.1%	x
CCOC(=O)c1c(-c2ccc(OC)cc2)oc2ccc(OCc3ccccc3C)cc12	x	4.5%	x	x	x	x
CC(=O)NC(N(C#N)c1nc(Cl)nc(N(C)C)n1)C(Cl)(Cl)Cl (configuration not stated)	1.1%	39.8µM*	0.3	13.0%	46.1%	3.9
CCN(CC)c1ccc(NC(=S)Nc2ccc(F)cc2)cc1	x	-18.2%	26.6*	u	3.7%	48.4*
CC1(C)Cc2ccccc2-c2nnc(SCc3ccccc3)n21	-5.1%	-17.6%	11.0*	u	i	17.8
CC(C)c1nc(C(=O)N2CCc3c([nH]c4ccccc34)C2c2ccccn2)cs1 (configuration not stated)	3.5%	-0.9%	9.1	u	0.0%	-1.1
CC(C)CCNC(=O)c1cn(CC(C)C)c(=O)c2c1c1ccccc1n2C	0.2%	0.6%	-3.2	-23.6%	u	-3.4
Cc1ccc(NC(=O)CCN2C(=O)c3cccc4cccc(c34)C2=O)cc1	x	-0.5%	-3.8	-0.4%	u	-3.7
O=C(CCCOc1ccc(Cl)cc1Cl)N/N=C/c1ccccc1O	-11.3%	-4.5%	5.9	u	u	8.8
Cc1cc(NC(=O)Cn2cc([N+](=O)[O-])cn2)no1	x	-10.0%	-3.6	2.8%[5.75 µM]	3.7%[5.75 µM]	13.2
CCOC(=O)C1CCN(CCC(=O)Nc2ccc(Br)c(C)c2)CC1	8.8%	0.0%	-3.8	-1.9%	0.0%	-16.8
CC(C)c1nnc(NC(=O)C2CCCO2)s1 (configuration not stated)	4.8%	0.0%	13.3	24.5%	13.5%	0.8
O=C(CC1CCCCC1)c1c(O)c2ccccc2oc1=O	-29.6%	50.1µM*	-1.1	1.8%	-5.0%	-14.4
O=C(Nc1ccccc1C(=O)NCCc1ccccc1)c1cnccn1	-1.3%	5.6%	19.4*	42.7%	81.7%	46.6
NC(=O)Nc1ccc(C(=O)OCC(=O)NC2CCCCC2)cc1	5.1%	-0.7%	16.6	-19.2%	25.0%	48.3
Cc1nn(-c2ccc3nnc(Br)n3n2)c(C)c1Br	3.8%	-26.3%	-7.6	0.6%	x	-12.1
Cc1ccc2c(c1)N(S(=O)(=O)c1ccc(CN3C(=O)c4cccnc4C3=O)s1)CCO2	-18.0%	3.1%	10.5	24.7%	4.15µM*	9.0
Cc1cccc(-n2c(O)c(C)c(=O)[nH]c2=S)c1	5.6%	39.8µM*	2.5	u	6.0%	-4.7
SMILES	NS1 inh	Sm TGR block	CHX counter	Pf growth 48h	Pf growth 96h	Shiga toxin inh
CCN(CC)c1ccc2c(-c3ccc(S(=O)(=O)O)cc3S(=O)(=O)[O-])c3ccc(=[N+](CC)CC)cc-3oc2c1	9.8%	-26.9%	-8.1	-0.6%	0.0%	-2.3
Cc1cccc(NC(=S)N2CCN(S(=O)(=O)c3cccc(F)c3)CC2)c1	x	-8.6%	8.6	13.1µM*	u	6.4
O=C(NNC(=S)Nc1ccccc1Cl)c1ccccc1Br	9.0%	-0.8%	49.0*	277.8%	41.3%	74.5*
CC(C)n1nnnc1SCC(=O)N1CCOCC1	2.7%	0.0%	1.0	5.0%	13.1µM*	-0.5
O=C(CN1CCc2ccccc2C1)Nc1ccccc1N1CCCCCC1	-45.5%	5.2%	6.4	13.1µM*	x	-3.7
CCCC(C)C(=O)Nc1ccc(S(=O)(=O)N2CCCC2)cc1 (configuration not stated)	28.6%	-1.8%	-3.6	-14.1%	u	2.3
CCc1ccc(-c2nc(SCC(=O)NCC3CCCO3)c(-c3ccc(F)cc3)[nH]2)cc1 (configuration not stated)	x	5.6%	x	x	x	x
COc1ccc(NC(=O)C23CCC(C)(C(=O)O2)C3(C)C)cc1 (configuration not stated)	2.2%	-15.2%	7.4	-1.0%	23.5%	22.1
Cc1ccc(C(=O)N/N=C/C=C/c2ccccc2)cc1	-0.1%	14.7%	24.7*	-29.8%	1.65µM*	48.8
COc1ccc(C(=O)O/N=C(\N)c2ccccn2)cc1	-30.2%	3.4%	-11.0	-90.6%	-20.4%	-29.5
COc1ccc(C(=O)n2c(N)nc3ccccc32)cc1OC	-5.3%	-1.0%	24.8*	28.2%	-2.8%	x
Cc1ccc(-c2csc3ncnc(N4CCN(S(=O)(=O)c5cccs5)CC4)c23)cc1	x	-4.8%	x	6.57µM*	u	x
O=C(N/N=C/c1cccs1)C(=O)Nc1cccc(Cl)c1	x	3.5%	20.2*	21.4%	33.9%	55.3*
Cc1ccc(-n2c(C)cc(C(=O)COc3cccnc3[N+](=O)[O-])c2C)cc1	-2.3%	-2.8%	42.9*	11.1%	-17.9%	54.4*
Cc1cc(C(=O)NNC(=O)CN2C(=O)NC(C)(c3ccccc3)C2=O)c(C)o1 (configuration not stated)	x	-0.7%	x	9.7%	0.4%	x
COc1cc(OC)cc(C(=O)NC(C(=O)NCCN(C)C)C23CC4CC(CC(C4)C2)C3)c1 (configuration not stated)	-0.7%	0.0%	-7.1	u	1.7%[5.75 µM]	-20.2
Cc1c(/C=N/NC(=O)C(C)(C)Oc2ccc(Cl)cc2)cnn1C	-0.3%	-1.3%	-1.6	0.5%	x	-21.5
CCCCCC(=O)Nc1nc(C)c(-c2csc(Nc3cc(OC)ccc3OC)n2)s1	12.0%	29.9%	-0.6	6.57µM*	11.7µM*	-2.8
CCOC(=O)c1ccc2nc(Nc3nc4ccc(F)cc4s3)sc2c1	-4.9%	-5.5%	150.2*	98.9%	24.1%	146.7*
C/C(=N\NC(=O)c1ccc(N/N=C(\C)c2ccc(O)cc2)cc1)c1ccc(O)cc1	17.1%	-32.8%	40.3*	-7.4%	-15.3%	68.2*
O=C(Nc1ccc2nc(SCC(=O)N3CCCC3)sc2c1)c1ccccc1F	x	2.7%	x	x	x	x
O=C(Nc1cccnc1)Nc1cccc(F)c1	4.5%	-19.8%	18.2*	6.1%	u	20.5
COC(=O)c1c(NC(=O)CN2CCOCC2)sc2c1CCC(C)C2 (configuration not stated)	-34.8%	-20.6%	2.0	51.1%	47.7%	47.1
O=C(CC1SCCNC1=O)Nc1cccc(C(F)(F)F)c1 (configuration not stated)	u	-3.2%	7.8	22.1%	3.9%[5.75 µM]	27.1
